The values below come from PubChem BioAssay (NCATS).

Molecules are shown by their SMILES. Inconclusive results are not listed. Calls of active or inactive are those of the source. Calls come from the whole dose curve; as a rule, active = well fitted cell-killing curve with a large enough effect; inconclusive = small, poorly fitted or top-dose-only effect; inactive = flat fitted curve, though single readings scatter.
Potency is the fitted concentration of half-maximal effect.

The assay is described as follows: Cellular viability qHTS for adrenocortical cancer (ACC) cell line NCI-H295R (AID 1963990).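 For activity change, negative = viability loss: 0% = DMSO only wells and -100% = full killing with cytotoxic reference compound.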 Note: nearly all actives have a fitted effect of over 60% in size. The note with it: CellTiter-Glo ATP luminescence, 48 h; series mostly up to 46.1 µM; activity change, negative = viability loss: at the top concentration. The method in brief:
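Viability of NCI-H295R after 48 h of treatment (final up to 46 uM) measured through cellular ATP luminescence.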
`COc1cc2c(NC3CCN(C)CC3)nc(N3CCCN(C)CC3)nc2cc1OCCCN(C)C`: the “activity change, negative = viability loss” value was -3.5% (inactive).

Turning to `CCCCCCCCCCCCCCCCOP(=O)([O-])OCC[N+](C)(C)C`, the Potency was 23.1 µM (active).

On to `CN[C@@H](C)C(=O)N[C@H](C(=O)N1CCC[C@H]1C(=O)Nc1snnc1-c1ccccc1)C1CCCCC1`, for which the “activity change, negative = viability loss” value is -10.1% (inactive).

In the case of `COc1cc2ncnc(Nc3cccc(Cl)c3F)c2cc1OC(=O)N1CCN(C)C[C@H]1C`, the “activity change, negative = viability loss” value is -18.8% (inactive).

As for `Cc1cc(C(=O)Nc2cc(Oc3ccc4nc(NC(=O)C5CC5)cn4n3)ccc2C)n(C)n1`, the Potency was 22.4 µM (active).

As for `CC/C=C(\C(=O)N[C@@H]1C(=O)N2C(C(=O)OCOC(=O)C(C)(C)C)=C(COC(N)=O)CS[C@H]12)c1csc(N)n1`, the Potency entry was “inactive”.

Regarding `Cc1ccc2nc(N)[nH]c(=O)c2c1Sc1ccncc1`, the “activity change, negative = viability loss” value was -14.7% (inactive).

Take `S=c1[nH]c2ccccc2s1`: the “activity change, negative = viability loss” value was -10.7% [at 92.7 µM] (inactive).

For `CCOC(=O)c1ccc(N)cc1`, the “activity change, negative = viability loss” value was -5.64% (inactive).

With `OCc1c[nH]c2ccccc12`, the Potency was 22.4 µM (active).

Regarding `C#C[C@]1(OC(C)=O)CC[C@H]2[C@@H]3CCC4=C[C@@H](OC(C)=O)CC[C@@H]4[C@H]3CC[C@@]21C`, the Potency was 20.6 µM (active).

For `CCCCOc1ccc(C(=O)CCN2CCCCC2)cc1`, the Potency is 8.2 µM (active).

Turning to `Cc1cccc(CC(=O)N2CCc3c2ccc(-c2cn(C)c4ncnc(N)c24)c3F)n1`, the “activity change, negative = viability loss” value is -7.81% (inactive).

Regarding `CN(C)CCOC1=Cc2ccccc2Sc2ccc(Cl)cc21`, the Potency is 20.6 µM (active).

As to `CCCCCCCCCCCC[N+](C)(C)Cc1ccccc1`, the Potency was 29.1 µM (active).

`COc1cccc(-c2cc(F)ccc2C2Cc3nc(N)nc(C)c3C(=O)N2)n1` (stereo not given): the Potency was 0.0501 µM (active).

`COc1ccc(/C=C/C(=O)Nc2ccccc2C(=O)O)cc1OC`: the “activity change, negative = viability loss” value is -19.4% (inactive).

Turning to `CS(=O)(=O)Nc1cc2occ(NC=O)c(=O)c2cc1Oc1ccccc1`, the “activity change, negative = viability loss” value was -18.1% (inactive).

In the case of `O=C(O)CC1CCC(c2ccc(-c3ccc(Nc4ccc(C(F)(F)F)nc4)cn3)cc2)CC1` (stereo not given), the “activity change, negative = viability loss” value was -8.83% (inactive).

For the compound `CN1CCN(CCC(=O)N2c3ccccc3Sc3ccc(C(F)(F)F)cc32)CC1`, the Potency is 23.1 µM (active).

Take `Nc1cccc2c(N)cccc12`: the Potency is 39.8 µM (active).

Regarding `COc1ccc(-c2ccc3c(N4CCOC[C@@H]4C)nc(N4CCOC[C@@H]4C)nc3n2)cc1CO`, the Potency was 0.178 µM (active).

With `O=C(NOCC(O)CO)c1cc(Br)c(F)c(F)c1Nc1ccc(I)cc1F` (stereo not given), the Potency was 15.8 µM (active).

For the compound `CCNC(=O)CCC/C=C\C[C@@H]1[C@@H](/C=C/C(O)CCc2ccccc2)[C@@H](O)C[C@@H]1O` (stereo not given in full), the “activity change, negative = viability loss” value is 4.25% (inactive).

As for `O=C(Nc1ncc(SCCN2CCCC2)s1)[C@]1(c2ccc(S(=O)(=O)C3CC3)cc2)C[C@H]1C1CCCCC1`, the Potency was 7.08 µM (active).
